According to PubChem BioAssay (Tox21):
Results filed as inconclusive are left out. Where a call stands in place of a potency, no number is given. Calls of active or inactive are those of the source. Unless noted, the call rests on the fitted dose curve.

system: not listed separately; test: qHTS assay to identify small molecule agonists of the peroxisome proliferator-activated receptor delta (PPARd) signaling pathway - cell viability counter screen (AID 743211; active means well fitted cell-killing curve with a large enough effect in the repeat runs; further: nearly all actives have a fitted effect of over 55% in size; further: potency means the concentration at half of the fitted maximal effect); settings: PPARd-bla HEK293H viability, CellTiter-Glo luminescence, 17 h; series mostly up to 62.6 µM
How it was run: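 PPARd-bla HEK293H cells (3000/well) were pre-incubated 5 h at 37 C, then exposed to compound for 17 h at 37 C. After 2 h with LiveBLAzer substrate, CellTiter-Glo was added to the same wells; luminescence read after 30 min at room temperature.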

Compound | Potency
CC(C)C1CCC(C(=O)N[C@H](Cc2ccccc2)C(=O)O)CC1 (some centres not stated) | inactive
CCOc1ncc(F)c(=O)[nH]1 | inactive
CCCCCCCCCCCSCC(=O)O | 15.5 µM (active)
CCCCCCCC(=O)Oc1c(Br)cc(C#N)cc1Br | inactive
COc1ccc(-c2cc(=S)ss2)cc1 | inactive
O=C1c2ccccc2C(=O)c2c(O)ccc(O)c21 | inactive
CC(C)N=C=NC(C)C | inactive
CCCCCCCCCCCCCCN(C)C | inactive
CC[C@H]1OC(=O)[C@H](C)[C@@H](O[C@H]2C[C@@](C)(OC)[C@@H](O)[C@H](C)O2)[C@H](C)[C@@H](O[C@@H]2O[C@H](C)C[C@H](N(C)C)[C@H]2O)[C@](C)(O)C[C@@H](C)C(=O)[C@H](C)[C@@H](O)[C@]1(C)O | inactive
CC(=O)OCC(=O)[C@@]1(OC(C)=O)[C@@H](C)C[C@H]2[C@@H]3C[C@H](F)C4=CC(=O)C=C[C@]4(C)[C@@]3(F)[C@@H](O)C[C@@]21C | inactive
O=S(=O)(O)CO | inactive
CC(C(=O)O)c1ccc(C(=O)c2cccs2)cc1 (configuration not stated) | inactive
O=C(O)c1cccc(C[C@@H]2COc3ccc(OCc4nc5cc(F)ccc5s4)cc3[C@@H]2O)c1 | inactive
Nc1nc(-c2ccc([N+](=O)[O-])cc2)cs1 | inactive
CC(C)(C)NCC(O)COc1cccc2c1C[C@H](O)[C@H](O)C2 (some centres not stated) | inactive

biological target: Peroxisome proliferator-activated receptor delta (Homo sapiens) (UniProt Q03181); test: qHTS assay to identify small molecule agonists of the peroxisome proliferator-activated receptor delta (PPARd) signaling pathway (AID 743212); settings: HEK293H PPARd-UAS-bla, beta-lactamase FRET ratio, 17 h; series mostly up to 62.6 µM
How it was run: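 Cells expressing a UAS-driven beta-lactamase reporter (PPARd-bla HEK293H) were given test compounds after a 5 h settle and kept at 37 C. Reporter activity was then measured as FRET fluorescence using LiveBLAzer B/G substrate.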

Peroxisome proliferator-activated receptor delta (Homo sapiens), sequence (Q03181 whole entry, looked up): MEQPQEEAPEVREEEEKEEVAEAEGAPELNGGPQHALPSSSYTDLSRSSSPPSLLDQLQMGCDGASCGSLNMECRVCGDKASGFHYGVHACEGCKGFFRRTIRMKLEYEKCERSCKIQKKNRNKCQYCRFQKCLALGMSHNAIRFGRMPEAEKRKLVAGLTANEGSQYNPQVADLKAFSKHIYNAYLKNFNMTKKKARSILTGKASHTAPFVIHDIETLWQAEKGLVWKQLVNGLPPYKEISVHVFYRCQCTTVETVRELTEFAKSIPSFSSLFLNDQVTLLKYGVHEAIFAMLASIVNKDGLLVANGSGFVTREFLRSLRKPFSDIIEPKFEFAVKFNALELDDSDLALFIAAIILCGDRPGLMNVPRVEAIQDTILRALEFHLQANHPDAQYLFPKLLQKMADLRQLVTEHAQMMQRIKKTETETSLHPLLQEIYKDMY

Compound | outcome
CC(C)(O)CCc1ccccc1 | inactive
COc1cc(NS(=O)(=O)c2ccc(N)cc2)nc(C)n1 | inactive
CC[C@H]1OC(=O)[C@H](C)[C@@H](O[C@H]2C[C@@](C)(OC)[C@@H](O)[C@H](C)O2)[C@H](C)[C@@H](O[C@@H]2O[C@H](C)C[C@H](N(C)C)[C@H]2O)[C@](C)(O)C[C@@H](C)CN(C)[C@H](C)[C@@H](O)[C@]1(C)O | inactive
CCN(Cc1cccc(S(=O)(=O)O)c1)c1ccc(C(=C2C=CC(=[N+](CC)Cc3cccc(S(=O)(=O)O)c3)C=C2)c2ccccc2S(=O)(=O)[O-])cc1 | inactive
CCO[Si](C)(CCCOCC1CO1)OCC (configuration not stated) | inactive
CCCCCc1ccco1 | inactive
CS(=O)(=O)c1ccc([C@@H](C[C@H]2CCC(=O)C2)C(=O)Nc2cnccn2)cc1Cl | inactive
CCCCCCCCCCCCCC(=O)OCC(O)CO (configuration not stated) | inactive
COc1ccc(-n2nc(C(F)F)cc2-c2ccc(S(C)=O)cc2)cc1 (configuration not stated) | inactive
c1ccc2sc(SSc3nc4ccccc4s3)nc2c1 | inactive
O=C(/C=C/c1ccc([N+](=O)[O-])cc1)c1ccccc1 | inactive
COc1cc(NCc2ccc3nc(N)nc(N)c3c2C)cc(OC)c1OC | inactive
CCN(Cc1cccc(S(=O)(=O)O)c1)c1ccc(C(=C2C=CC(=[N+](CC)Cc3cccc(S(=O)(=O)O)c3)C=C2)c2ccc(O)cc2S(=O)(=O)[O-])cc1 | inactive
CCCCCCC(O)CCOC(C)=O (configuration not stated) | inactive
CCCCC(CC)COS(=O)(=O)O (configuration not stated) | inactive
CCN(CC)c1ccc(C(=C2C=CC(=[N+](CC)CC)C=C2)c2ccc(S(=O)(=O)O)cc2S(=O)(=O)[O-])cc1 | inactive
Cc1ccc(N(CC2=NCCN2)c2cccc(O)c2)cc1 | inactive
